# BAZ2B inh: qHTS Assay for Inhibitors of BAZ2B | Bromodomain adjacent to zinc finger domain protein 2B (Homo sapiens), Q9UIF8 | 360,000 tested, 4.4% active | Potency, µM (top dose mostly 114 µM), for the others: top-dose activity change, negative = inhibition, usual class: inhibitors | AID 504333, 2011 | AlphaScreen BAZ2B-H3K14Ac peptide displacement; also: % is scaled to controls: 0 for no effect and ±100 for the full control effect; nearly all actives have a fitted effect of over 60% in size
#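 In this displacement format the biotinylated H3(5-23) peptide acetylated at Lys14 serves as ligand at 50 nM, with BAZ2B at 50 nM in PBS pH 7.4 containing 0.01% Tween-20. Donor and acceptor beads are 10 ug/mL final.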
# G9a block: qHTS Assay for Inhibitors of Histone Lysine Methyltransferase G9a; 350,000 tested, 8.8% active; G9a H3K9 monomethylation, AlphaScreen, 2 h; Histone-lysine N-methyltransferase EHMT2 (Homo sapiens), Q96KQ7; Potency, µM (series often up to 102 µM), for the others: at the top dose activity, negative = inhibition, most hits filed as inhibitors; also: % is scaled to controls: 0 for no effect and ±100 for the full control effect; nearly all actives have a fitted effect of over 75% in size
# Target sequence (Q96KQ7 913-1193 limits assumed): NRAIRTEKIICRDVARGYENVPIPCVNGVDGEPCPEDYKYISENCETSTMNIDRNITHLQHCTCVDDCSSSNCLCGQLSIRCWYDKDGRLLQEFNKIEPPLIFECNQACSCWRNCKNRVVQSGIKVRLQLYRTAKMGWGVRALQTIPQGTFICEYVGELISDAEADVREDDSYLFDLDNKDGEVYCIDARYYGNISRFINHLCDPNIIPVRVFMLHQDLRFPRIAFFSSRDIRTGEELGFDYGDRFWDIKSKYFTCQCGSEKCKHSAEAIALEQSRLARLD
#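 Step 1: enzyme (final 20 nM) with compound, 15 min RT. Step 2: substrate peptide 500 nM and SAM 20 uM, 2 h RT. Step 3: anti-H3K9me1 antibody and AlphaScreen beads, 10 min, then plate read.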
# JMJD2A Tudor inh: qHTS Assay for Inhibitors of JMJD2A-Tudor Domain | AID 504339, 2011 | 390,000 tested, 4.4% active | Lysine-specific demethylase 4A (Homo sapiens), O75164 | Potency, µM (top dose mostly 114 µM), for inactives: top-dose activity change, negative = inhibition, hits mostly inhibitors | AlphaScreen JMJD2A-Tudor / H3K4me3 peptide binding; also: % is scaled to controls: 0 for no effect and ±100 for the full control effect; nearly all actives have a fitted effect of over 50% in size
# HP1b binding inh: HTS for Inhibitors of HP1-beta Chromodomain Interactions with Methylated Histone Tails | Potency, µM (titrated, usually from 114 µM), without a hit: at the top dose activity change, negative = inhibition, actives largely listed as inhibitors | 390,000 tested, 0.56% active | AlphaScreen HP1-beta / biotin-H3K9me3 peptide binding; also: nearly all actives have a fitted effect of over 70% in size
# Target sequence (P83916 whole entry, looked up): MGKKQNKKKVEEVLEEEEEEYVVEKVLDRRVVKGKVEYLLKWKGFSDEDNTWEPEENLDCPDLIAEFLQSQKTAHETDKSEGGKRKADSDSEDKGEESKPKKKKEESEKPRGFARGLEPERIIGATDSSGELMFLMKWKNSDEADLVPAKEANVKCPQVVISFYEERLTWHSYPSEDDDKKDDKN
#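 AlphaScreen: HP1-beta (50 nM) preformed 30 min with biotin-H3(1-18)K9me3 peptide (50 nM) in PBS pH 7.4, 0.01% Tween-20. Compound added for 30 min at RT, then streptavidin donor/nickel chelate acceptor beads (10 ug/mL) for 30 min.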
# L3MBTL1 inh: qHTS Assay for the Inhibitors of L3MBTL1. Lethal(3)malignant brain tumor-like protein 1 (Homo sapiens), Q9Y468. AlphaScreen L3MBTL1–H3K9me1 peptide binding. Potency, µM (highest dose often 57.1 µM), inactives show at the highest dose activity, negative = inhibition, usual class: inhibitors. 230,000 tested, 0.66% active; also: % is scaled to controls: 0 for no effect and ±100 for the full control effect; nearly all actives have a fitted effect of over 60% in size
#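 Displacement of a biotinylated histone H3(1-15) peptide monomethylated at Lys9 (75 nM) from L3MBTL1 (50 nM) was measured by AlphaScreen after a 30 min room-temperature compound incubation; cefsulodin titration served as intraplate control.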
# GLS inhibitor: qHTS for Inhibitors of Glutaminase (GLS); Glutaminase kidney isoform, mitochondrial (Homo sapiens), O94925; GLS enzymatic activity, qHTS titration; Potency, µM (series often up to 45.5 µM), for inactives: at the top dose activity change, negative = inhibition, actives largely listed as inhibitors; 410,000 tested, 0.21% active; AID 624170, 2012; also: % is scaled to controls: 0 for no effect and ±100 for the full control effect
#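 Read-out is an Amplex red fluorescence increase coupled through glutamate oxidase and HRP, measured before and after 30 min room-temperature incubation. hKGA is in 45 mM KH2PO4 (pH 8.2) with 0.02% Tween-20; glutamine added as 1mM solution.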
# Starred values were filed as active, the others as inactive; u = inconclusive; x = no result shown; ! = a repeat was not active; [ ] = another dose, or the depositor's remark. Rows were chosen to be rich in hits. Some 10% of all compounds tested hit in one or more screens of this group. Calls follow the shape of the dose curve; as a rule, active = well fitted curve in the direction sought with a large enough effect; inconclusive = small, poorly fitted or top-dose-only effect, or another doubt; inactive = no such curve, though single readings can be large; an effect the other way counts as inactive or inconclusive. Potency is read from the fitted curve at half-maximal effect.
SMILES,BAZ2B inh,G9a block,JMJD2A Tudor inh,HP1b binding inh,L3MBTL1 inh,GLS inhibitor
COc1cccc(OCCOCCOc2ccc(C)cc2[N+](=O)[O-])c1,31%,15%[59 µM],-11%[57.1 µM],143%,13%,0%
COc1cc(NC(=O)c2ccccc2)c(OC)cc1NC(=O)CN1C(=O)N(C)C2(CCCCC2)C1=O,u,79µM*,u,-22%,-12%,8%
Cc1nnnn1/C(=C\c1ccccc1)C(=O)OCC(=O)Nc1cccc(S(=O)(=O)N(C)C)c1,-2%,10%[0.501 µM],-23%,30%,-3%,15%
Cc1cccc(-c2noc(-c3cc(C(C)C)[nH]n3)n2)c1,14%,-16%[59 µM],-6%,25%,x,7%
CCc1ccc2ncc3c(-c4ccc(F)cc4)nn(CC(=O)NC4CCCCC4)c3c2c1,16%,18%[59 µM],-23%,99%,x,-6%
COc1ccc(C(=O)Nc2cccc(C(=O)OCc3cc(=O)n4nc(C5CC5)sc4n3)c2)cc1,-20%,2%[59 µM],-23%,19%,x,u
Cc1ccc(N2CC(NC(=O)c3cc4ccccc4o3)CC2=O)cc1 (stereo unspecified),1%,1%[59 µM],-19%,63%,x,4%
CC(C)Cc1nc2sc3c(c2c(=O)n1N)CC(C(C)C)OC3 (stereo unspecified),2%,4%,-2%[11.4 µM],16%,8%,6%
CN1CCN(/N=C/c2ccc(N(C)c3ccccc3)cc2)CC1,35µM*,u,-32%,-5%,-9%[11.4 µM],-15%
c1ccc2c(c1)Nc1ccncc1S2,-26%,x,-18%,27%,34%,10µM*
Cc1ccc(SCc2cc(=O)c3c(=O)n(-c4ccccc4)[nH]c3[nH]2)cc1,28µM*,18µM*,u,u,-90%,-1%
Cc1ccc(C)c(NC(=O)C2CCCN2S(=O)(=O)c2ccc3c(c2)CCCC(=O)N3)c1 (stereo unspecified),7%,4%[59 µM],-18%,27%,x,-5%
COc1ccc(C2CC(c3ccc4ccccc4c3)=NN2C(=O)CSc2ncccn2)cc1 (stereo unspecified),-1%,40µM*,-22%,17%,-11%,2%
CCOC(=O)c1cnc(SC2CC(=O)N(c3cccc(OC)c3)C2=O)nc1N (stereo unspecified),0%,35µM*,-15%,41%,-5%,8%
C[C@@H](CC(=O)O)[C@@H](N)C(=O)O,x,34%[59 µM],x,x,x,x
CCOc1ccc(NC(=O)CCS(=O)(=O)c2ccc(Br)s2)cc1,-27%,u,u,-11%,x,4%
Cc1cccc(OCCCCn2nnc3sc4c(c3c2=O)CCC(C)C4)c1 (stereo unspecified),u,u,71µM*,61%,x,-5%
Cc1csc(=O)n1CC(=O)OCC(=O)NNC(=O)c1ccccc1,-5%,44%,1%,29%,x,-3%
CCCCN(C(=O)CSc1nncn1-c1ccccc1)c1c(N)n(Cc2ccccc2)c(=O)[nH]c1=O,3%,-14%[59 µM],-8%,66%,6%,5%
C=CCn1c(-c2cccc(OCC)c2)n[nH]c1=S,-9%,8.9µM*,22µM*,38%,6%,-11%
COC(=O)c1ccc2c(=O)n(CCCCCC(=O)NCc3ccc(OC)cc3)c(=O)[nH]c2c1,3%,13%[59 µM],-4%,17%,x,u
Cc1ccc(C(=O)NCC(=O)OCc2cc(=O)n3c(C)csc3n2)cc1,-7%,7%[59 µM],-11%,-5%,x,2%
COc1ccc(Nc2ccc(OC)cc2)cc1,20µM*,x,50µM*,40µM*,16µM*,30%
COc1cccc(/C=N/Nc2ncc(C)c(=O)[nH]2)c1OC,-2%,32µM*,-9%,24%,x,12%
Cc1cc(C)cc(-n2ccnc2SCC(=O)Nc2ccc(C)cc2C)c1,32µM*,11µM*,40µM*,-11%[57 µM],x,0%
SMILES,BAZ2B inh,G9a block,JMJD2A Tudor inh,HP1b binding inh,L3MBTL1 inh,GLS inhibitor
CCS(=O)(=O)c1ncc(N(Cc2cccc(F)c2)Cc2ccco2)c(C(=O)Nc2ccccc2Cl)n1,-21%,-25%[59 µM],-17%,35%,x,4%
CCOC(=O)C1CCCN(CC(=O)N2CCCc3c2c(=O)oc2ccc(OCc4ccccc4)cc32)C1 (stereo unspecified),-23%,22µM*,40µM*,8%,x,-2%
O=C(NC(=S)NNC(=O)c1ccccc1[N+](=O)[O-])c1ccc(Br)cc1,7%,8.9µM*,-26%,-15%,8%,8%
Cn1cnnc1SCC(=O)c1c[nH]c2ccccc12,-3%,13%,-17%,16%,3%,0%
O=C(CN1C(=O)NC2(CCCc3ccccc32)C1=O)N1CCCCC1 (stereo unspecified),8%,50µM*,-6%,11%,-4%,-12%
CC(C)NCCCCOc1ccc(Br)cc1Cl,-2%,x,32µM*,-20%,51%,-4%
Cc1cccc(Cl)c1OCCCN1CCOCC1,u,10µM*,1.6µM*,u,3%,9%
Nc1c(C(=O)NCc2cccs2)nnn1CC(=O)Nc1cccc(F)c1,x,5%[59 µM],-8%,33%,x,1%
CCCOc1ccc(/C=N/Nc2ccc(C(=O)O)cc2)c(OCCC)c1,u,40µM*,u,-15%,-7%,-10%
CC(/C=N/n1c(-c2ccccc2)n[nH]c1=S)=C\c1ccco1,50µM*,2.2µM*,50µM*,-20%,-4%,-24%
Cc1ccc2oc(=O)c(/C=C(\O)c3ccco3)nc2c1,-15%,x,2%,36%,-9%,-4%
O=C(Nc1cccc(C(F)(F)F)c1)c1cccnc1N1CCN(c2ccccc2)CC1,50µM*,u,79µM*,14%,x,10%
Cn1cnnc1SC1CCCCC1NS(=O)(=O)c1ccccc1 (stereo unspecified),11%,3%[59 µM],-10%,32%,-7%,3%
COc1ccc(CCN2C(=O)CC(NNc3ccc([N+](=O)[O-])cc3)C2=O)cc1OC (stereo unspecified),-36%,14µM*,-21%,8%,-8%,-14%
Cc1ccc(C(=O)N[C@@H](C)CN2C3=NC[C@H](C(C)C)N3C[C@H]2Cc2ccc(O)cc2)cc1Br,-35%,u,79µM*,-8%,-12%,13%
CCN(Cc1nc(-c2ccc(OC)cc2)oc1C)S(=O)(=O)c1ccc(Cl)cc1,u,13µM*,32%,u,x,-4%
